# NPR1 antag – human Npr1 receptor antagonism. P16066. HEK293 hNpr1 GloSensor cGMP, ANP-stimulated luminescence. Potency, µM (series often up to 46.3 µM), for the others: at the top dose activity change, negative = inhibition, most hits filed as inhibitors. hit rate 1.6% among 76,000. AID 1347048; calls by dose curve; also: nearly all actives have a fitted effect of over 60% in size
# Target sequence (P16066 whole entry, looked up): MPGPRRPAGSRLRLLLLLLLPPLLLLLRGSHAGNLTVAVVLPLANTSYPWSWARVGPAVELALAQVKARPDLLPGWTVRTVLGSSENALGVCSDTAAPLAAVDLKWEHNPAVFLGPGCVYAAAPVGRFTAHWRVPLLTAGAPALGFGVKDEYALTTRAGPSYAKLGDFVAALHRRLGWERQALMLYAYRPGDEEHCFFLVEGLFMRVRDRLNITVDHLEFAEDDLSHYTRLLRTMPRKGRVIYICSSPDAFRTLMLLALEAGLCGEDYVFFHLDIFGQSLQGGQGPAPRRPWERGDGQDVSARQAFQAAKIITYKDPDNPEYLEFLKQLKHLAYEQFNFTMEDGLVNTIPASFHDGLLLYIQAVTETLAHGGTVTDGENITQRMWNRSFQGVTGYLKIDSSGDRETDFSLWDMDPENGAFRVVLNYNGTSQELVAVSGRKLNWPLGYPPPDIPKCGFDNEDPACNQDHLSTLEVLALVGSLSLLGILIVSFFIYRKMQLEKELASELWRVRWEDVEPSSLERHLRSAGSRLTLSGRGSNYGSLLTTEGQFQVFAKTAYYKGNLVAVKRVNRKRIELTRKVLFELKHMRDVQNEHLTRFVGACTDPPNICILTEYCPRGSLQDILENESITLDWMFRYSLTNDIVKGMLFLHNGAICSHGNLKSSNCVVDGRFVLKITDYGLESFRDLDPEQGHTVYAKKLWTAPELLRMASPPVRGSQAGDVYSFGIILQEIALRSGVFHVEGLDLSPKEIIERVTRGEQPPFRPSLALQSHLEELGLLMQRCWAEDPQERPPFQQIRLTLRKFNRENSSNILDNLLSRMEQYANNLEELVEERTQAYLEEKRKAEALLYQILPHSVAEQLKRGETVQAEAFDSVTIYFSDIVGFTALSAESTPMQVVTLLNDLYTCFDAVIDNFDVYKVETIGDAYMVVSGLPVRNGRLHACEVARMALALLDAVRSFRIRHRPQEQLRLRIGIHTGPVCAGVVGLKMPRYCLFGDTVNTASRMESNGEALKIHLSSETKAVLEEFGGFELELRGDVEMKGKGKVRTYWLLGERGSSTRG
#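 Compound pre-incubated 30 min at room temperature on GloSensor-loaded HEK293 cells stably carrying hNpr1 and the pGS-40F cGMP biosensor. Stimulation uses hNppA at 0.1 nM final; luminescence is taken at baseline and 20 min post-agonist.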
# HEK293 viab – cell viability loss counter-screen; HEK-293-SNCA-luc viability, GF-AFC fluorescence, 24 h; Potency, µM (top dose mostly 57.1 µM), inactives show top-dose activity change, negative = cytotoxicity, hits mostly cytotoxic; hit rate 0.12% among 150,000;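 also: 0% = DMSO-treated cells and -100% = medium-only wells without cells; nearly all actives have a fitted effect of over 30% in size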
#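 Cytotoxicity counterscreen: after 24 h compound treatment of genome-edited SNCA-luciferase HEK-293 cells, live-cell protease substrate GF-AFC read by fluorescence after 30 min; activity scaled between DMSO (0%) and medium-only (-100%), curves Hill-fitted.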
# HEK cytotox – HEK 293 cell cytotoxicity; HEK 293 viability, ATP luminescence (CellTiter-Glo), 48-72 h; Potency, µM (top dose mostly 115 µM), without a hit: top-dose activity change, negative = cytotoxicity, most hits filed as inhibitors; hit rate 6.6% among 94,000; AID 1345083; also: nearly all actives have a fitted effect of over 60% in size
#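 HEK 293 cells at 250 cells/well were exposed to compounds by pintool transfer for 48 or 72 hr at 37 degree Celsius, 5% CO2. Viability was read as ATP-coupled luminescence with CellTiter-Glo after 10 min at room temperature.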
# Luciferase inh – blocks purified firefly luciferase enzyme activity; P08659; purified P. pyralis luciferase, luminescence, biochemical; Potency, µM (top dose mostly 115 µM), actives largely listed as inhibitors; hit rate 2.5% among 76,000; also: nearly all actives have a fitted effect of over 65% in size
#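 Inhibitors were tested against purified firefly luciferase in a biochemical, low-substrate format (both substrates at 10uM) and luminescence measured with a CCD imager.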
# SNCA expr inh – reduces expression of the alpha-synuclein gene; HEK-293 SNCA-luciferase knock-in, luminescence, 24 h; Potency, µM (titrated, usually from 57.2 µM), for inactives: top-dose activity change, negative = inhibition, usual class: inhibitors; hit rate 0.17% among 140,000;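 also: plate controls were DMSO cells for no effect and cell-free wells for full effect; nearly all actives have a fitted effect of over 45% in size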
# NIH3T3 tox – NIH 3T3 cell cytotoxicity | NIH 3T3 viability, CellTiter-Glo ATP luminescence, 48-72 h | Potency, µM (doses to about 96.7 µM), for the others: top-dose activity change, negative = cytotoxicity, most hits filed as inhibitors | hit rate 4.3% among 94,000; also: nearly all actives have a fitted effect of over 55% in size
#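 Luminescent ATP readout (CellTiter-Glo, 10 min RT) after 48 or 72 hr compound exposure of NIH 3T3 cells seeded at 400 cells/well in 1536-well format; quantitative HTS.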
# Numbers without * were called inactive; i = inactive; ? = inconclusive; · = no result shown; [ ] = another dose, or the depositor's remark. The list is not random: actives were taken first. Their share in the collection is about 7.4%. Unless noted, calls follow the shape of the dose curve; as a rule, active = well fitted curve in the direction sought with a large enough effect; inconclusive = small, poorly fitted or top-dose-only effect, or another doubt; inactive = no such curve, though single readings can be large; an effect the other way counts as inactive or inconclusive. Unless noted, % is scaled to controls: 0 for no effect and ±100 for the full control effect; potency is read from the fitted curve at half-maximal effect.
SMILES,NPR1 antag,HEK293 viab,HEK cytotox,Luciferase inh,SNCA expr inh,NIH3T3 tox
CC(C)NC(=O)C1CCC(=O)N1C1CCN(C(=O)Cc2ccc(Cl)cc2)CC1 (stereo not given),·,-3.8%,0.9%,·,23.3%,-13.5%
Cc1ccc(C(=O)N2CCC(Cc3nc(-c4ccccc4)n[nH]3)CC2)cn1,·,-4.2%,-12.9%,·,2.3%,-25.9%
Cc1ccc(-c2noc([C@@H]3C[C@H](NS(=O)(=O)c4ccc(Cl)cc4)CN3C)n2)cc1,?,-13.1%[87.6 µM],79.4µM*,22.4µM*,37.7%[87.6 µM],?
O=C(NCCNC(=O)C1CCCC1)c1cccc(-c2ccsc2)c1,·,2.2%[12.5 µM],79.4µM*,·,-4.2%[87.6 µM],?
Cc1cc(C)c(CNC(=O)c2cc(-c3cccnc3)cc3c2OCCN3C(C)C)c(=O)[nH]1,-0.4%[70.6 µM],?,100µM*,i,10.4%[87.6 µM],?
CC(C)c1noc(-c2cn(C3CCN(C(=O)c4ccc(F)cc4)C3)nn2)n1 (stereo not given),-5.4%,-0.2%,?,i,-26.9%,-26.5%
Cn1c(CNC(=O)C2(C)CCCCC(=O)N2)nc2ccccc21 (stereo not given),-11.4%,-10.3%,44.7µM*,i,0.1%,39.8µM*
Cn1c([C@H]2CCN(Cc3ccc4c(c3)OCO4)C2)nc2ccccc21,-10.8%[70.6 µM],-11.9%[87.6 µM],?,i,28.7%[87.6 µM],?
COc1ccc(-c2cccc(C(=O)N3CCN(C(=O)Cc4ccccc4)CC3)c2)nn1,·,·,-3.6%,·,·,-29.6%
CC1=C[C@@H](CNC(=O)C(C)(C)C)[C@H](C(C)C)C[C@H]1CC(=O)N1CCN(c2ccccn2)CC1,5.2%,-26.6%,?,i,-13.9%,-25.5%
Cc1ccc(-c2noc([C@@H]3C[C@@H](O)CN3Cc3cccnc3)n2)cc1F,?,-6.8%[87.6 µM],63.1µM*,?,104.9%[87.6 µM],?
CCOC(=O)c1ccccc1NC(=O)CN1C(=O)NC(c2ccc(C)cc2)C2=C1COC2=O (stereo not given),-11.1%,-18.7%,31.6µM*,i,-19.7%,?
O=C(NC1CCN(c2cc(N3CCOCC3)cnn2)C1)C1CCCC1 (stereo not given),·,3.2%,-11.0%,·,8.1%,-27.2%
COc1ccc(NC(=O)CCC2CCCN(C(=O)c3ccccc3SC)C2)cc1Cl (stereo not given),12.6µM*,-21.6%,?,?,-4.7%,?
COCC1CN(C)CC12CCN(C(=O)Cc1ccc(OC)c(Cl)c1)CC2 (stereo not given),0.4%,6.6%,89.1µM*,i,-2.8%,-21.9%
Cc1c(-c2ccccc2)[nH]c2c(CNC(=O)CCc3nncn3C)cc(Cl)cc12,-0.8%,-18.2%,?,22.4µM*,39.4%,?
COc1ccccc1-c1cc(C(=O)NC2CCOCC2)c2cnn(C)c2n1,·,·,i,·,·,-5.6%
COc1ccc(NC(=O)N2CCc3c(C(=O)NC(C)C)cccc32)cc1,2.51µM*,-10.7%,25.1µM*,0.282µM*,3.55µM*,?
O=c1n(-c2ccc([N+](=O)[O-])cc2)nc2n1CCN(Cc1ccc(C(F)(F)F)cc1)C2,14.1µM*,-14.9%,35.5µM*,i,1.2%,?
O=C(C1CCCN1C(=O)c1ccccc1F)N1CCC(N2CCOCC2=O)CC1 (stereo not given),·,1.2%,-6.7%,·,-4.7%,1.8%
CNC(=O)c1cc(C)nc2onc(C3CCCN(C(=O)C(C)(C)C)C3)c12 (stereo not given),·,·,2.7%,·,·,-1.9%
COc1ccc(F)cc1-c1ccc(CN2CCCCC2C(=O)NCC(F)F)cc1 (stereo not given),·,·,35.5µM*,·,·,?
Cc1cc(NC(=O)CN2C(=O)NC(c3ccccc3Cl)C3=C2COC3=O)ccc1Br (stereo not given),-21.8%,?,44.7µM*,?,-26.1%,39.8µM*
COc1ccccc1-c1cccc(CN2CCCC(C(=O)Nc3cccc(Cl)c3)C2)c1 (stereo not given),·,?,25.1µM*,·,?,15.8µM*
CCc1noc(-c2nc(-c3cccc(F)c3)no2)n1,-21.4%,12.7%,-6.7%,25.1µM*,67.8%,i
SMILES,NPR1 antag,HEK293 viab,HEK cytotox,Luciferase inh,SNCA expr inh,NIH3T3 tox
O=C(C1CC1)N1CCC(Cc2nc(C3CCOCC3)no2)CC1,5.6%,-7.3%,7.5%,i,28.5%,-7.4%
O=C(c1nc2cccnc2n(CCc2ccccc2)c1=O)N1CCN(Cc2ccccc2)CC1,·,-0.1%[12.5 µM],?,·,5.2%,-24.6%
COc1ccc(-c2noc([C@@H]3C[C@H](NS(=O)(=O)c4ccc(OC)cc4)CN3C)n2)cc1,?,-17.5%,39.8µM*,22.4µM*,80.1%,?
CCOC(=O)c1ccc(NC(=O)c2ccc3c(c2)N(CC)C2CCCCN2C3=O)cc1 (stereo not given),-24.6%,21.0%[12.5 µM],35.5µM*,i,?,?
COCC(=O)N1CCN(C(=O)c2ccc(-c3ccc(OC)nn3)cc2)CC1,·,·,-6.5%,·,·,-20.4%
O=C(c1cccc(O)c1)N1CCc2c(n(CCOc3ccccc3)n(-c3ccccc3)c2=O)C1,-8.5%,-14.6%,-14.5%,i,-14.3%,22.4µM*
Cc1ccc(-n2c(C3CCN(C(=O)c4nn(C)c5ccccc45)CC3)n[nH]c2=O)cc1,0.0%,-2.0%,-1.7%,i,-0.7%,8.91µM*
O[C@@H]1C[C@@H](c2nc(-c3ccncc3)no2)N(Cc2ccc(F)cc2)C1,-2.8%[70.6 µM],0.6%[87.6 µM],-5.5%[172 µM],i,-17.9%[87.6 µM],-21.6%[174 µM]
COc1cccc(-c2nc(N3CCOCC3)cc3c2CN(C)C3=O)c1,3.9%[70.6 µM],0.2%[87.6 µM],?,i,18.7%[87.6 µM],15.8µM*
COCC(=O)N1CCCC(C(=O)N2CCCC(c3nc4ncccc4[nH]3)C2)C1 (stereo not given),·,8.4%,-2.4%,·,1.5%,-14.4%
O=C(Cc1c[nH]c2ncc(-c3ccsc3)cc12)NCc1cccnc1,-13.9%[70.6 µM],1.7%[87.6 µM],?,i,26.3%[87.6 µM],?
CS(=O)(=O)N1CCC(Oc2ccc(C(=O)NCCc3cnccn3)cc2Cl)CC1,-20.8%,10.7%,-4.7%,i,15.6%,-19.3%
COCCN1CCCCCC(O)c2cc(C(=O)N3CCN(c4cccc(OC)c4)CC3)ccc21 (stereo not given),-5.1%,-7.5%,39.8µM*,i,-17.3%,?
Cc1ccc(CC(=O)N2CCc3cn(C)c4cccc(c34)C2)cc1,3.2%,3.4%,79.4µM*,i,-11.1%,?
CC1=C[C@@H](CNC(=O)N2CCOCC2)[C@H](C(C)C)C[C@H]1Cc1nc2ccccc2n1C,?,?,63.1µM*,i,?,63.1µM*
O=C(NCCc1ccccc1)c1nc2cccnc2n(C2CC2)c1=O,·,14.5%,3.7%,·,-0.4%,-26.6%
